Measurements published in PubChem BioAssay (EPA / NIEHS).
Results filed as inconclusive are left out. Activity calls are given as the source filed them. The calls were made as follows, unless noted: active = hit-call score of the fitted dose curve at least 0.9, where 1 is the maximum; inconclusive = response in the unintended direction; inactive = score below 0.9.

Tests used:
[1] = ATG_TCF_b_cat_CIS: Attagene CIS-FACTORIAL HepG2 Assay for human T-Cell-Factor with beta-catenin (TCF/b-cat) (AID 2282965; active = hit-call score of the fitted dose curve at least 0.9, where 1 is the maximum; inactive = score below 0.9); conditions: HepG2 TCF/beta-catenin cis-reporter transcription, actives raise or lower the signal
In short: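 In this cis-format system, transfected HepG2 cells report endogenous transcription factor activity. Readout after 24 h exposure is reporter transcript abundance from RT-PCR and capillary electrophoresis, analysed for gain or loss of signal versus DMSO.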

[2] = ATG_TAL_CIS: Attagene CIS-FACTORIAL HepG2 Assay for human TAL Basal Promoter (AID 2282966; active = hit-call score of the fitted dose curve at least 0.9, where 1 is the maximum; inactive = score below 0.9;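 also: background control endpoint measuring basal TAL promoter reporter mRNA not a specific factor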); conditions: HepG2 Attagene cis-factorial TAL promoter reporter; actives raise or lower the signal
In short: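 Readout: reporter mRNA, fluorescence by CE. System: HepG2, transient multi-reporter transfection, endogenous TF activity. Exposure: 24 h. Analysis: bidirectional, DMSO-normalized; background control.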

[3] = ATG_TGFb_CIS: Attagene CIS-FACTORIAL HepG2 Assay for human Transforming Growth Factor (TGF) (AID 2282967; active = hit-call score of the fitted dose curve at least 0.9, where 1 is the maximum; inactive = score below 0.9); conditions: HepG2 Attagene CIS TGFb reporter, mRNA transcription; actives raise or lower the signal
In short: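 Endogenous TGFB1-linked transcription factor activity read as reporter mRNA via RT-PCR and capillary electrophoresis, 24 h after dosing transiently transfected HepG2 cells. Gain or loss of signal fitted relative to DMSO.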

[4] = ATG_VDRE_CIS: Attagene CIS-FACTORIAL HepG2 Assay for human Vitamin D Receptor Element (VDRE) (AID 2282968; active = hit-call score of the fitted dose curve at least 0.9, where 1 is the maximum; inactive = score below 0.9); conditions: HepG2 VDRE cis-reporter transcription, actives raise or lower the signal
In short: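 HepG2 cells transiently transfected with cis-element reporter units, dosed 24 h; reporter mRNA measured by RT-PCR, 6-FAM labeling, HpaI digestion and capillary electrophoresis. Activity fitted bidirectionally against DMSO baseline.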

[5] = biological target: Estrogen receptor (Homo sapiens) (UniProt P03372); assay: ATG_ERa_TRANS: Attagene TRANS-FACTORIAL HepG2 Assay for human Estrogen Receptor alpha (ERa) (AID 2282970); conditions: HepG2 Attagene TRANS ERa GAL4 reporter, mRNA
Sequence of Estrogen receptor (Homo sapiens) (P03372 whole entry, looked up, the tested form may be a part): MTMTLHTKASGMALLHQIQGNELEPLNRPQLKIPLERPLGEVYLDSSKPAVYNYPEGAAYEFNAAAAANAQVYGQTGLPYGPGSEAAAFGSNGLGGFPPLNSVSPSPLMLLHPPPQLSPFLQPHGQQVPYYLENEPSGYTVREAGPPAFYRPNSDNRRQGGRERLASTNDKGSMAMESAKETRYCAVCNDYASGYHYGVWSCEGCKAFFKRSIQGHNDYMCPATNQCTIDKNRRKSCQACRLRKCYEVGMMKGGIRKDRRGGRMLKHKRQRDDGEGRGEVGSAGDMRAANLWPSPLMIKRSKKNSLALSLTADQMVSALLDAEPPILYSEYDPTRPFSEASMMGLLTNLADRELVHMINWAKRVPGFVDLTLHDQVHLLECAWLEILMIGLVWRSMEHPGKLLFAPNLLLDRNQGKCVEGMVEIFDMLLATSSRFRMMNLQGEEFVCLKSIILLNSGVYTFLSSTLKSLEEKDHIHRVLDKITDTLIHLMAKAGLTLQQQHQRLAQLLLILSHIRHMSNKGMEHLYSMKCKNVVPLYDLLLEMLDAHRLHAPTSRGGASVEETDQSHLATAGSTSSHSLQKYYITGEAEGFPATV
In short: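 Transactivation via ERa-Gal4 chimera in HepG2; 24 hour incubation; reporter mRNA detected by fluorescence RT-PCR and capillary electrophoresis.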

[6] = biological target: X-box-binding protein 1 (Homo sapiens) (UniProt P17861); assay: ATG_Xbp1_CIS: Attagene CIS-FACTORIAL HepG2 Assay for human X-box Binding Protein 1 (XBP1) (AID 2282972; active = hit-call score of the fitted dose curve at least 0.9, where 1 is the maximum; inactive = score below 0.9); conditions: HepG2 XBP1 cis-element reporter, Attagene multiplex; actives raise or lower the signal
Sequence of X-box-binding protein 1 (Homo sapiens) (P17861 whole entry, looked up): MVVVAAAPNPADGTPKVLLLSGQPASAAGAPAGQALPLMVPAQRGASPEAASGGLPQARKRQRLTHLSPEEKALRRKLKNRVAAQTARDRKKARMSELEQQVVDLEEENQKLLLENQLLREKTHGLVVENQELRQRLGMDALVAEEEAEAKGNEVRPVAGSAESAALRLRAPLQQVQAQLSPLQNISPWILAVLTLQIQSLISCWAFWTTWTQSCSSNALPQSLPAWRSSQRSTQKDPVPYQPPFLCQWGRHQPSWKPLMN
In short: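 HepG2 cells transiently transfected with multiple cis-element reporter units report endogenous TF activity; 24 h exposure, then reporter mRNA measured by RT-PCR, 6-FAM labelling, HpaI digestion and capillary electrophoresis. Bidirectional fitting versus DMSO.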

[7] = ATG_M_19_TRANS: Attagene TRANS-FACTORIAL HepG2 Assay for M19 Transcription Factor (Internal Marker) (AID 2282974); conditions: HepG2 Attagene TRANS-FACTORIAL M19 internal marker reporter
In short: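 Transfected HepG2 (GAL4-UAS MRTUs), 24 h compound, TriZol RNA, DNase-treated RT, reporter PCR, FAM label, HpaI digest, CE fluorescence; gain vs DMSO.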

[8] = ATG_Hpa5_TRANS: Attagene TRANS-FACTORIAL HepG2 Assay for human GAL4-Hpa5 Hepatocyte Transcription Factor Basal Promoter (AID 2282975); conditions: HepG2 Attagene GAL4-Hpa5 transcription reporter;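 also: hits are increases in reporter mRNA over DMSO baseline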
In short: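 Basal-promoter GAL4 background control within the HepG2 trans-factorial panel of transiently transfected reporter units. Reporter mRNA is measured 24 h after dosing by RT-PCR and capillary electrophoresis, fitted for gain of signal versus DMSO.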

[9] = biological target: Oxysterols receptor LXR-alpha (Homo sapiens) (UniProt Q13133); assay: ATG_LXRa_TRANS: Attagene TRANS-FACTORIAL HepG2 Assay for human Liver X Receptor alpha (LXRa) (AID 2282980); conditions: HepG2 Attagene TRANS reporter, LXRa transactivation
Sequence of Oxysterols receptor LXR-alpha (Homo sapiens) (Q13133 whole entry, looked up): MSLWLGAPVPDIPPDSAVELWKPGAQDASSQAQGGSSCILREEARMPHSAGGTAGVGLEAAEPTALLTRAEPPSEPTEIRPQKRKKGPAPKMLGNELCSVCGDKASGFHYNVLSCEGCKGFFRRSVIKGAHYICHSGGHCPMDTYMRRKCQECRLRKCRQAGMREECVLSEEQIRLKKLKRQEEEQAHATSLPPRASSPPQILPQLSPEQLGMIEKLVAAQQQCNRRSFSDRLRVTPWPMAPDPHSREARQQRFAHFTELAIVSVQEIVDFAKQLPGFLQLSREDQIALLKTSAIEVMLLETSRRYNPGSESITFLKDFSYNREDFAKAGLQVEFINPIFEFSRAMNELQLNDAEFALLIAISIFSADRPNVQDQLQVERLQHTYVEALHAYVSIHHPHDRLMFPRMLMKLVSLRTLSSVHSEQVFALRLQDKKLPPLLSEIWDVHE
In short: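 Transient HepG2 transfectants, 24 h dosing, RT-PCR/CE mRNA reporter quantitation; gain-of-signal vs DMSO.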

[10] = biological target: Hepatocyte nuclear factor 4-alpha (Homo sapiens) (UniProt P41235); assay: ATG_HNF4a_TRANS: Attagene TRANS-FACTORIAL HepG2 Assay for human Hepatocyte Nuclear Factor 4 alpha (HNF4a) (AID 2282982); conditions: HepG2 HNF4a transactivation reporter, mRNA readout
Sequence of Hepatocyte nuclear factor 4-alpha (Homo sapiens) (P41235 whole entry, looked up, the tested form may be a part): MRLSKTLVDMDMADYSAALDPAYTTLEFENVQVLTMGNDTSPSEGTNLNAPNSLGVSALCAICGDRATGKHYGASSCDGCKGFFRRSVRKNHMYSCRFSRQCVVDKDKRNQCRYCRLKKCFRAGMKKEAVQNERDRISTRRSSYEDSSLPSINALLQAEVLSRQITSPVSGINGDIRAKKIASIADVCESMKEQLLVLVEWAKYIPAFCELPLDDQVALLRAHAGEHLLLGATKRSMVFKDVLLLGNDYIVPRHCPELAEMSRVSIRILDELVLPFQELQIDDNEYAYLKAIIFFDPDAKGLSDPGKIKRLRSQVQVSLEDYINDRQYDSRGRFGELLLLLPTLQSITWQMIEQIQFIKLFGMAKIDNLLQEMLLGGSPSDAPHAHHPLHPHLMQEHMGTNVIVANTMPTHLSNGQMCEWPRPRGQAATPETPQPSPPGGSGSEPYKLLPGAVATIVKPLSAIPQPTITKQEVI
In short: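 HepG2 cells transiently transfected with multiplexed GAL4-UAS reporter units responsive to chimeric NR-GAL4 proteins; compound exposure 24 h. Reporter mRNA quantified by RT-PCR, 6-FAM labelling, HpaI digestion and capillary electrophoresis; gain of signal versus DMSO baseline.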

[11] = biological target: Nuclear receptor subfamily 4 group A member 2 (Homo sapiens) (UniProt P43354); assay: ATG_NURR1_TRANS: Attagene TRANS-FACTORIAL HepG2 Assay for human Nuclear Receptor Related Protein 1 (NURR1) (AID 2282985); conditions: HepG2 Attagene TRANS reporter, mRNA readout
Sequence of Nuclear receptor subfamily 4 group A member 2 (Homo sapiens) (P43354 whole entry, looked up, the tested form may be a part): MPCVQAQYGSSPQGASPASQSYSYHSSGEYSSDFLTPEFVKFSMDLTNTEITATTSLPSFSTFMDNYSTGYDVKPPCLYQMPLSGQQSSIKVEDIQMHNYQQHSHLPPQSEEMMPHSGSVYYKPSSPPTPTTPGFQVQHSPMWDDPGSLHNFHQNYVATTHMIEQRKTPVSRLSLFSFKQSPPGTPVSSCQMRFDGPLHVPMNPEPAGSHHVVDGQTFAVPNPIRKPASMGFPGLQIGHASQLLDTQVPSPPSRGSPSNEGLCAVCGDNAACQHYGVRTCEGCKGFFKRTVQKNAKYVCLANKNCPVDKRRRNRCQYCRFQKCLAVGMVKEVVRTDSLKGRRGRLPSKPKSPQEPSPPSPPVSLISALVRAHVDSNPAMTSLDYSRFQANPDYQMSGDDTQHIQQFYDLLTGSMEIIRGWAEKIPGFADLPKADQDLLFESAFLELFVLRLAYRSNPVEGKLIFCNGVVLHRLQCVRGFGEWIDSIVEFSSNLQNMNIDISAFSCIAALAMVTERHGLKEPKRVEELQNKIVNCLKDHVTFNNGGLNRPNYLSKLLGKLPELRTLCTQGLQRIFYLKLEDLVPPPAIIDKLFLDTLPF
In short: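 HepG2 cells transiently transfected with GAL4-UAS reporter units and chimeric NR-Gal4 constructs; chemical exposure 24 h. Reporter mRNA quantified by RT-PCR, fluorescent labelling and capillary electrophoresis; gain of signal fitted relative to DMSO baseline.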

[12] = biological target: Transcriptional activator Myb (Homo sapiens) (UniProt P10242); assay: ATG_Myb_CIS: Attagene CIS-FACTORIAL HepG2 Assay for human Myeloblastosis (Myb) Proto-Oncogene Transcription Factor (AID 2282986; active = hit-call score of the fitted dose curve at least 0.9, where 1 is the maximum; inactive = score below 0.9); conditions: HepG2 Attagene CIS-FACTORIAL Myb reporter transcription; actives raise or lower the signal
Sequence of Transcriptional activator Myb (Homo sapiens) (P10242 whole entry, looked up): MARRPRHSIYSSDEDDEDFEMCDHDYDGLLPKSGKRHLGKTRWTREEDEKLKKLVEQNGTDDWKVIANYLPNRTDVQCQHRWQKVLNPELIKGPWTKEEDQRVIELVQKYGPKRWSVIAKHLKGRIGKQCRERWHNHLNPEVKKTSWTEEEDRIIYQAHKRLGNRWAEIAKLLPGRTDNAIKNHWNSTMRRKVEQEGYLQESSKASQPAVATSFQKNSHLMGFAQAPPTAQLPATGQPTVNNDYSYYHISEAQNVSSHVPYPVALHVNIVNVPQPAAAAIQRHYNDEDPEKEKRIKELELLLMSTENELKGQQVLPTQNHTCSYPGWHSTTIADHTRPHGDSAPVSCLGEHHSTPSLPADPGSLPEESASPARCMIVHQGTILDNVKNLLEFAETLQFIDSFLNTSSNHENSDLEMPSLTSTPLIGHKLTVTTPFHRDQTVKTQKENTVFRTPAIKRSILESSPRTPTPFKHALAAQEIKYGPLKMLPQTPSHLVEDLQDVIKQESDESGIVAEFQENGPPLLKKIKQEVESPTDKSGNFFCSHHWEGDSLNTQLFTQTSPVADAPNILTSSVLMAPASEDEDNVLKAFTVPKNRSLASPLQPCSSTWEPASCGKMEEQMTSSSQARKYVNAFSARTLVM
In short: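 After 24 h of compound dosing, total RNA from transfected HepG2 cells is reverse-transcribed and the reporter sequences amplified, labeled and separated by capillary electrophoresis. Values come from bidirectional fitting against DMSO.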

[13] = biological target: Nuclear receptor subfamily 1 group I member 3 (Homo sapiens) (UniProt Q14994); assay: ATG_CAR_TRANS: Attagene TRANS-FACTORIAL HepG2 Assay for human Constitutive Androstane Receptor (CAR) (AID 2282969); conditions: HepG2 Attagene TRANS-FACTORIAL CAR reporter;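 also: activators raise reporter mRNA above DMSO so AC50 marks induction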
Sequence of Nuclear receptor subfamily 1 group I member 3 (Homo sapiens) (Q14994 whole entry, looked up, the tested form may be a part): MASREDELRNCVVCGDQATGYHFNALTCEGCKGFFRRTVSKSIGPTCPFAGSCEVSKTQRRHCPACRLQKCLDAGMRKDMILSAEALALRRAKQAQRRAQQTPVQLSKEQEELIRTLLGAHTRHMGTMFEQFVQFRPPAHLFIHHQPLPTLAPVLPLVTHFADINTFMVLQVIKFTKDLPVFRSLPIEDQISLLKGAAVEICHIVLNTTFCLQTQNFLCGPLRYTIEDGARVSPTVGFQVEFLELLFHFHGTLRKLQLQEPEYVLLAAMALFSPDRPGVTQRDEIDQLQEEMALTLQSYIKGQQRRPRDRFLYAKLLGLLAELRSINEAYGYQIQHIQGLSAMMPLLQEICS
In short: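 HepG2 cells transiently transfected with multiplexed GAL4-UAS reporter units expressing chimeric NR-Gal4 proteins; compound exposure 24 h. Reporter mRNA measured by RT-PCR, 6-FAM labelling, HpaI digestion and capillary electrophoresis; gain-of-signal fitted against DMSO baseline.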

[14] = biological target: Oxysterols receptor LXR-beta (Homo sapiens) (UniProt P55055); assay: ATG_LXRb_TRANS: Attagene TRANS-FACTORIAL HepG2 Assay for human Liver X Receptor beta (LXRb) (AID 2282981); conditions: HepG2 Attagene TRANS GAL4-LXRb reporter, mRNA
Sequence of Oxysterols receptor LXR-beta (Homo sapiens) (P55055 whole entry, looked up, the tested form may be a part): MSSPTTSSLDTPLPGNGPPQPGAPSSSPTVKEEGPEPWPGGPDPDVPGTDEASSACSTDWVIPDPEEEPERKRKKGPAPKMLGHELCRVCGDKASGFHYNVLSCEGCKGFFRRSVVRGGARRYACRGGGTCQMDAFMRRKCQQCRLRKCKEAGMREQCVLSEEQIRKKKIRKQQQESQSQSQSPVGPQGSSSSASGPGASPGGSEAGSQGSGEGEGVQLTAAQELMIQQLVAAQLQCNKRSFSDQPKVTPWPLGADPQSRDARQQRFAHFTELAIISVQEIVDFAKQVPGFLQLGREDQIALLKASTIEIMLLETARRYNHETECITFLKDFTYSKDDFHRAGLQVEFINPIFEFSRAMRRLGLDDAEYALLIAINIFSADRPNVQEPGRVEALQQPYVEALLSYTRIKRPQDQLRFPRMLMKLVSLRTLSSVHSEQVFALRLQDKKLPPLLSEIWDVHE
In short: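 HepG2 cells transiently transfected with multiple reporter transcription units carrying chimeric NR-Gal4 proteins acting on GAL4-UAS reporters; compound exposure 24 h. Reporter mRNA quantified by RT-PCR, 6-FAM labelling, HpaI digestion and capillary electrophoresis; gain of signal versus DMSO.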

[15] = ATG_M_06_TRANS: Attagene TRANS-FACTORIAL HepG2 Assay for M06 Transcription Factor (Internal Marker) (AID 2282983); conditions: HepG2 Attagene TRANS M06 internal marker reporter;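 also: reporter transcript level by RT-PCR then capillary electrophoresis fluorescence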
In short: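 Measured by capillary electrophoresis of fluorescently labelled RT-PCR products, this endpoint reflects reporter mRNA in HepG2 cells harbouring exogenous NR-GAL4 reporter constructs after 24 h exposure, with DMSO as baseline.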

[16] = biological target: Androgen receptor (Homo sapiens) (UniProt P10275); assay: ATG_AR_TRANS: Attagene TRANS-FACTORIAL HepG2 Assay for human Androgen Receptor (AR) (AID 2282973); conditions: HepG2 Attagene TRANS-FACTORIAL AR reporter transcription
In short: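 Transfected HepG2, 24 h treatment, chimeric NR-Gal4 driving GAL4-UAS reporters. mRNA induction by RT-PCR/capillary electrophoresis fluorescence; DMSO as negative control and baseline.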

[17] = ATG_M_32_TRANS: Attagene TRANS-FACTORIAL HepG2 Assay for M32 Transcription Factor (Internal Marker) (AID 2282984); conditions: HepG2 Attagene TRANS M32 internal marker reporter
In short: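 HepG2 cells transiently transfected with multiple GAL4-UAS reporter transcription units, dosed for 24 hours; reporter mRNA quantified by RT-PCR, 6-FAM primer extension, HpaI digestion and capillary electrophoresis. Gain-of-signal fitted versus DMSO baseline; internal background-control marker.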

[18] = biological target: Steroid hormone receptor ERR1 (Homo sapiens) (UniProt P11474); assay: ATG_ERRa_TRANS: Attagene TRANS-FACTORIAL HepG2 Assay for human Estrogen-Related Receptor alpha (ERRa) (AID 2282971); conditions: HepG2 Attagene TRANS reporter, ERRa transactivation
Sequence of Steroid hormone receptor ERR1 (Homo sapiens) (P11474 whole entry, looked up, the tested form may be a part): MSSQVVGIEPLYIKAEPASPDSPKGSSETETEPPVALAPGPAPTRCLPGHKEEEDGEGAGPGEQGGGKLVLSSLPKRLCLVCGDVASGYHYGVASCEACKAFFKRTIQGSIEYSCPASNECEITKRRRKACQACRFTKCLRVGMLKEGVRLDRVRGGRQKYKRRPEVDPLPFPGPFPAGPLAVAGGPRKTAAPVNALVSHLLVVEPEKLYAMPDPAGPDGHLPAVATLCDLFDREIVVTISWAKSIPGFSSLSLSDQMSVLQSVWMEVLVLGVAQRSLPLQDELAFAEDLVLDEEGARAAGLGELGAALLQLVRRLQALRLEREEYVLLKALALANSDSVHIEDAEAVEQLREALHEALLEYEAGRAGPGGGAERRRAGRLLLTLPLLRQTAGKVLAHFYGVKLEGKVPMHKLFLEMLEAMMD
In short: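 HepG2 cells were transiently transfected with multiple GAL4-UAS reporter units, then dosed with compound for 24 h. Total RNA was reverse-transcribed, reporter cDNA PCR-amplified and fluorescently labelled, and fragments resolved by capillary electrophoresis; induction was compared with DMSO.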

[19] = biological target: Glucocorticoid receptor (Homo sapiens) (UniProt P04150); assay: ATG_GR_TRANS: Attagene TRANS-FACTORIAL HepG2 Assay for human Glucocorticoid Receptor (GR) (AID 2282978); conditions: HepG2 Attagene TRANS GR reporter, mRNA transcription;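 also: activators score as hits since higher reporter transcript over DMSO is fitted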
In short: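 After 24 h incubation with test chemical, transfected HepG2 cells were lysed for RNA; reporter cDNA was amplified, FAM-labelled, HpaI-digested and sized on a capillary analyser. Signal gain relative to DMSO was scored.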

## CCC(C)Nc1c([N+](=O)[O-])cc(C(C)(C)C)cc1[N+](=O)[O-] (centres undefined)
[1]
  outcome: inactive
[2]
  outcome: inactive
[3]
  outcome: inactive
[4]
  AC50: 19.2 µM (active)
[5]
  AC50: 12.4 µM (active)
[6]
  outcome: inactive
[7]
  outcome: inactive
[8]
  outcome: inactive
[9]
  outcome: inactive
[10]
  outcome: inactive
[11]
  outcome: inactive
[12]
  outcome: inactive

## C[C@H]1[C@H](c2ccc(Cl)cc2)SC(=O)N1C(=O)NC1CCCCC1
[1]
  outcome: inactive
[2]
  outcome: inactive
[3]
  outcome: inactive
[4]
  AC50: 13.7 µM (active)
[13]
  outcome: inactive
[5]
  outcome: inactive
[6]
  outcome: inactive
[8]
  outcome: inactive
[9]
  outcome: inactive
[14]
  outcome: inactive
[10]
  outcome: inactive
[15]
  outcome: inactive
[11]
  outcome: inactive
[12]
  outcome: inactive

## Cc1[nH]c(=O)n(C(C)(C)C)c(=O)c1Cl
[1]
  outcome: inactive
[2]
  outcome: inactive
[3]
  AC50: 28.7 µM (active)
[13]
  outcome: inactive
[5]
  outcome: inactive
[6]
  AC50: 27.4 µM (active)
[16]
  outcome: inactive
[7]
  outcome: inactive
[8]
  outcome: inactive
[9]
  outcome: inactive
[14]
  outcome: inactive
[10]
  outcome: inactive
[15]
  outcome: inactive
[17]
  outcome: inactive
[12]
  outcome: inactive

## CCC(C)(C)C(=O)OC1=C(c2ccc(Cl)cc2Cl)C(=O)OC12CCCCC2
[1]
  outcome: inactive
[2]
  outcome: inactive
[3]
  outcome: inactive
[4]
  outcome: inactive
[18]
  outcome: inactive
[6]
  outcome: inactive
[7]
  outcome: inactive
[8]
  outcome: inactive
[9]
  outcome: inactive
[14]
  outcome: inactive
[11]
  outcome: inactive
[12]
  outcome: inactive

## COC(=O)c1ccccc1S(=O)(=O)NC(=O)N(C)c1nc(C)nc(OC)n1
[1]
  outcome: inactive
[2]
  outcome: inactive
[3]
  outcome: inactive
[13]
  outcome: inactive
[6]
  outcome: inactive
[14]
  outcome: inactive
[10]
  outcome: inactive
[15]
  outcome: inactive
[11]
  outcome: inactive
[12]
  outcome: inactive

## CCc1ccc(C(=O)NN(C(=O)c2cc(C)cc(C)c2)C(C)(C)C)cc1
[1]
  outcome: inactive
[2]
  outcome: inactive
[3]
  outcome: inactive
[4]
  AC50: 9.51 µM (active)
[5]
  outcome: inactive
[18]
  outcome: inactive
[6]
  outcome: inactive
[8]
  outcome: inactive
[19]
  outcome: inactive
[10]
  outcome: inactive
[15]
  outcome: inactive
[12]
  outcome: inactive

## CC1(c2ccc(Oc3ccccc3)cc2)OC(=O)N(Nc2ccccc2)C1=O (centres undefined)
[1]
  outcome: inactive
[2]
  outcome: inactive
[3]
  outcome: inactive
[4]
  AC50: 2.16 µM (active)
[5]
  outcome: inactive
[18]
  outcome: inactive
[6]
  outcome: inactive
[7]
  outcome: inactive
[19]
  outcome: inactive
[9]
  outcome: inactive
[14]
  outcome: inactive
[10]
  outcome: inactive
[17]
  outcome: inactive
[11]
  outcome: inactive
[12]
  outcome: inactive

## CC(C)OC(=O)Nc1cccc(Cl)c1
[1]
  outcome: inactive
[2]
  outcome: inactive
[3]
  outcome: inactive
[4]
  AC50: 50 µM (active)
[5]
  outcome: inactive
[18]
  outcome: inactive
[6]
  outcome: inactive
[9]
  outcome: inactive
[14]
  outcome: inactive
[10]
  outcome: inactive
[15]
  outcome: inactive
[17]
  outcome: inactive
[11]
  outcome: inactive
[12]
  outcome: inactive
